Legend:
Conditions in all cases: concentration: 1 μM, replicates: in singlicate; n = 1
ROCK1 = test system: ROCK1
ROCK2 = test system: ROCK2
ROS1 = test system: ROS1
[1] = test system: RPS6KA4(Kin.Dom.1-N-terminal)
[2] = test system: RPS6KA4(Kin.Dom.2-C-terminal)
[3] = test system: RPS6KA5(Kin.Dom.1-N-terminal)
[4] = test system: RPS6KA5(Kin.Dom.2-C-terminal)
[5] = test system: T1, RSK1(Kin.Dom.1-N-terminal)
T1 construct: gene RPS6KA1

[6] = test system: T2, RSK1(Kin.Dom.2-C-terminal)
T2 construct: gene RPS6KA1

[7] = test system: T3, RSK2(Kin.Dom.1-N-terminal)
T3 construct: gene RPS6KA3

[8] = test system: T4, RSK2(Kin.Dom.2-C-terminal)
T4 construct: gene RPS6KA3

[9] = test system: T5, RSK3(Kin.Dom.1-N-terminal)
T5 construct: gene RPS6KA2

[10] = test system: T6, RSK3(Kin.Dom.2-C-terminal)
T6 construct: gene RPS6KA2

[11] = test system: T7, RSK4(Kin.Dom.1-N-terminal)
T7 construct: gene RPS6KA6

[12] = test system: T8, RSK4(Kin.Dom.2-C-terminal)
T8 construct: gene RPS6KA6

S6K1 = test system: S6K1
SBK1 = test system: SBK1
SGK2 = test system: SGK2
SGK3 = test system: SGK3
SGK = test system: SGK
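Further: KINOMEscan kinase panel screen.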

| Structure (SMILES) | %Inh (ROCK1) | %Inh (ROCK2) | %Inh (ROS1) | %Inh [1] | %Inh [2] | %Inh [3] | %Inh [4] | %Inh [5] | %Inh [6] | %Inh [7] | %Inh [8] | %Inh [9] | %Inh [10] | %Inh [11] | %Inh [12] | %Inh (S6K1) | %Inh (SBK1) | %Inh (SGK2) | %Inh (SGK3) | %Inh (SGK) |
| --- | --- | --- | --- | --- | --- | --- | --- | --- | --- | --- | --- | --- | --- | --- | --- | --- | --- | --- | --- | --- |
| COC(=O)c1c(-c2ccccc2)c2cc(OC)ccc2c(=O)n1Cc1ccccc1 | 0% | 0% | 0% | 0% | 4% | 15% | 0% | 11% | 18% | 0% | 41% | 8% | 21% | 0% | 27% | 8% | 2% | 0% | 16% | 0% |
| COc1cccc(-c2cc(-c3c[nH]nc3-c3ccccn3)ccn2)c1 [GW680338] | 0% | 0% | 0% | 18% | 0% | 0% | 7% | 0% | 9% | 0% | 33% | 0% | 0% | 0% | 48% | 6% | 15% | 4% | 7% | 7% |
| O=C1NC(=O)C(N2CCc3ccccc32)=C1c1ccccc1Cl [SB-373598] | 4% | 0% | 22% | 41% | 0% | 7% | 10% | 0% | 14% | 65% | 2% | 0% | 1% | 3% | 6% | 0% | 69% | 2% | 3% | 0% |
| O=C(Nc1n[nH]c2cc(-c3cccc(F)c3F)ccc12)C1CC1 [SB-733894] | 0% | 9% | 7% | 0% | 2% | 0% | 2% | 13% | 6% | 0% | 0% | 52% | 0% | 0% | 0% | 22% | 11% | 29% | 12% | 32% |
| Cc1cccc(-c2nc(Nc3cccc(C(N)=O)c3)c3ccccc3n2)n1 [GW876019] | 1% | 15% | 0% | 27% | 0% | 0% | 0% | 0% | 46% | 1% | 49% | 2% | 27% | 0% | 9% | 8% | 0% | 0% | 0% | 0% |
| CC1=C(C(=O)Nc2cc3cn[nH]c3cc2F)C(c2ccc(C(F)(F)F)cc2)CC(=O)N1 (stereo not drawn) [GSK429286] | 99.1% | 98.2% | 0% | 16% | 0% | 0% | 0% | 5% | 18% | 19% | 0% | 22% | 0% | 0% | 18% | 14% | 22% | 4% | 4% | 0% |
| O=c1cc(N2CCOCC2)nc2n(Cc3cccc(Cl)c3Cl)ccn12 [GSK2286295] | 0% | 34% | 7% | 17% | 0% | 11% | 0% | 22% | 0% | 0% | 8% | 0% | 28% | 0% | 1% | 0% | 9% | 14% | 9% | 22% |
| COc1ccc(Nc2nccc(-c3cccc(NC(=O)c4cc5cc(F)ccc5[nH]4)c3)n2)cc1 [GSK1229782] | 48% | 35% | 34% | 21% | 0% | 6% | 14% | 13% | 5% | 21% | 0% | 1% | 0% | 0% | 24% | 16% | 18% | 0% | 0% | 6% |
| O=C(Nc1ccc2c(c1)OCO2)NC1CCN(c2ccnc(Nc3ccc(F)cc3)n2)C1 (stereo not drawn) [GSK1379724] | 6% | 3% | 0% | 0% | 0% | 11% | 0% | 11% | 0% | 12% | 0% | 0% | 0% | 0% | 0% | 6% | 13% | 0% | 0% | 0% |
